Compounds without any hit were thinned out: in the full panel of roughly 79,000, 15% have a hit. Unmarked numbers belong to inactive results. Activity calls are given as the source filed them. No stated cut-off is given here; in the data, active means growth inhibition above about 70%; inactive means the rest.
Legend:
[1] = NCI Yeast Anticancer Drug Screen. Data for the rad50 strain (AID 155);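 further: 0% = growth of vehicle-only cultures of the same strain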; conditions: S. cerevisiae rad50 strain growth inhibition; at 50.0 µM; stronger effect = higher value
How it was run: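 Growth of the mutant yeast was measured after compound exposure and referenced to vehicle-treated cultures.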

[2] = NCI Yeast Anticancer Drug Screen. Data for the mec2-1 strain (AID 157); conditions: S. cerevisiae mec2-1 strain, at 50.0 µM, stronger effect = higher value
How it was run: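 Growth inhibition is read against vehicle-treated controls after compound exposure of the mec2-1 yeast strain, which is defective in DNA damage repair or cell cycle control.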

[3] = NCI Yeast Anticancer Drug Screen. Data for the sgs1 mgt1 strain (AID 161);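 further: 0% = growth of cultures given vehicle only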; conditions: S. cerevisiae sgs1 mgt1 strain, at 50.0 µM, stronger effect = higher value
How it was run: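 Yeast cells carrying a defined DNA-repair defect were exposed to test compounds. Growth inhibition was measured relative to vehicle-treated controls.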

[4] = NCI Yeast Anticancer Drug Screen. Data for the cln2 rad14 strain (AID 165);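 further: 0% = growth equal to vehicle treated cultures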; conditions: S. cerevisiae cln2 rad14 strain, at 50.0 µM, stronger effect = higher value
How it was run: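 Growth inhibition, relative to vehicle-treated controls, is the read-out. The test organism is a yeast strain with defined genetic alterations, cln2 rad14.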

[5] = NCI Yeast Anticancer Drug Screen. Data for the bub3 strain (AID 167); conditions: S. cerevisiae bub3 mutant strain, at 50.0 µM, stronger effect = higher value
How it was run: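 Whole-cell yeast assay. The mutant strain was incubated with compounds, and growth inhibition was determined by comparison with vehicle-treated cells.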

[6] = NCI Yeast Anticancer Drug Screen. Data for the mlh1 rad18 strain (AID 175); conditions: S. cerevisiae mlh1 rad18 strain growth inhibition; at 50.0 µM; stronger effect = higher value
How it was run: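 Cells of a genetically altered yeast strain, deficient in DNA damage repair, were treated with compound. Their growth was then compared with that of vehicle-treated cultures to give inhibition.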

Structure (SMILES) | growth inhibition [1] | growth inhibition [2] | growth inhibition [3] | growth inhibition [4] | growth inhibition [5] | growth inhibition [6]
CCCN=C(C)C(C)=NCCC | -18.7% | -15.1% | -15.1% | -11% | -19.4% | -11.3%
Cc1ccc(S(=O)(=O)N/N=C(\C(=N/OCc2ccccc2)c2ccccc2)c2ccccc2)cc1 | 43.4% | -3.75% | 27.6% | 14.8% | 10.8% | 9.65%
Fc1ccccc1N=Cc1ccc(C=Nc2ccccc2F)cc1 | 3.85% | -11.2% | 23.9% | 21.3% | 45.6% | 26.4%
Oc1ccc(O)c(-c2ccccc2)c1 | 61.5% | 36.2% | 53.2% | 51% | 33.6% | 44%
COC(=O)C(N)Cc1ccc(O)c(O)c1 (configuration not stated) | 20.1% | 4.7% | 8.1% | 10.8% | 22.9% | 48.5%
CCc1c(C(=O)OC)c(C(=O)OC)c(-c2ccc(C)cc2)n1CCn1c(CC)c(C(=O)OC)c(C(=O)OC)c1-c1ccc(C)cc1 | -0.55% | 0.3% | -26.1% | -0.6% | -3.15% | 17.9%
O=C1CCC(=O)N1CC1CC2CCC1C2 (configuration not stated) | 40% | 4.15% | 22.2% | 23.8% | 4.4% | 36%
CC(C)OC(=O)c1ccc(=O)oc1 | 7.4% | -5.85% | -2.4% | -8.75% | -18.4% | -5.15%
C1OCC(C2OCOC2C2OCOC2C2COCO2)O1 (configuration not stated) | 7.8% | 20.9% | -5.25% | -8.65% | 34.9% | 9.5%
O=c1nc(Sc2ccccc2)ccn1C1OC(CO)C(O)C1O (configuration not stated) | -11.5% | -8.95% | -1.45% | 9.35% | 6.55% | 5.95%
O=C1c2ccccc2C(=O)N1C1(C(=O)O)CCCC1 | -5.3% | -7.6% | -7.65% | -27.1% | -15.6% | -10.4%
COC(=O)C(CCCCNC(=O)OCc1ccccc1)NC(=O)c1ccc(N(C)C=O)cc1 (configuration not stated) | 14.6% | 19.7% | -1.7% | 26.6% | 3.45% | 14.8%
CC1=C(C(=O)Nc2ccccc2)C(c2ccccc2)C(C(=O)Nc2ccccc2)=C(C)N1 | 4.2% | 2.55% | 14.5% | 18.4% | 0.55% | 22.4%
COC(=O)CCC(=O)c1ccc2c(c1)CCC2 | -3.25% | -26.2% | 17.2% | 3% | 33.5% | 7.65%
COC1(OC)C2(Cl)C(Cl)=C(Cl)C1(Cl)C1CCCCCC12 (configuration not stated) | -4.95% | 2.8% | 1.85% | -60.7% | -8.4% | 8.15%
COc1ccc(C=Nc2ccc(C(=O)O)cc2)cc1 | 0.5% | 9.35% | 1.45% | -2.25% | 13.9% | -6.25%
O=C(c1ccc(F)cc1)C1CCC1 | 16.3% | -22.7% | 16.6% | 18.1% | 18.6% | 22.1%
O=C(Nc1ccccc1)c1cccc(F)c1 | -2.9% | -20.8% | -6.25% | 9.1% | -19.4% | 7.6%
CCOC(=O)c1c(C)[nH]c(C2=NCCC2)c1C | -8.7% | 5.3% | 1.7% | -55.9% | 2.95% | -5.95%
COc1cc2c(cc1OC)C(=O)C1(CO)COC(=O)C1C2 (configuration not stated) | -7.7% | -19% | -2.15% | -1.4% | -1% | 5.9%
CCCC(=O)OCCc1ccccc1 | 12.8% | 10.3% | 16.4% | -65.5% | 5.1% | -26%

Structure (SMILES) | growth inhibition [1] | growth inhibition [2] | growth inhibition [3] | growth inhibition [4] | growth inhibition [5] | growth inhibition [6]
Cc1onc(-c2c(F)cccc2Cl)c1-c1ncc(-c2ccc(Cl)cc2)o1 | 3.05% | 3.3% | 29.4% | 0.8% | 29.8% | 16.4%
COc1ccc(CCNC(=O)CC2CCN(Cc3ccccc3)CC2)cc1OC | 3.65% | 1.15% | 5.2% | -3.75% | -3.45% | -1.5%
O=C1Nc2ccccc2/C1=N/N=P(c1ccccc1)(c1ccccc1)c1ccccc1 | -10.2% | 0.35% | 10.1% | 2.4% | -5.8% | -5.15%
O=c1[nH]cnc2sc3c(c12)CCC3 | 30.6% | 6.9% | 14.2% | 13.4% | 3.1% | 1.55%
COc1ccc(C(C)=C2C=C(C(C)(C)C)C(=O)C(C(C)(C)C)=C2)cc1 | -26.6% | -16.2% | -17.4% | 34.2% | 1.35% | -17.4%
CCCOC(=O)c1c(Cl)c(Cl)c(Cl)c(Cl)c1C(=O)OCCC | 12.8% | -20.8% | 4.8% | -3.05% | -15.2% | 8.3%
CN(C)c1ncnc2cn[nH]c12 | 3.6% | -5.75% | 0.25% | 5.7% | 17.4% | 0.6%
NC(C(=O)O)c1ccc(C(=O)O)cc1 (configuration not stated) | 30.7% | 15.6% | -5.55% | 18.8% | -7.6% | 20.5%
COC1=C(c2ccccc2)P(=O)(Cc2ccccc2)C2CCCC12 (configuration not stated) | 4.95% | 21.4% | 35.9% | 7.6% | 21.4% | -17.3%
Cc1c2n(c(=O)[nH]c1=O)C1OC(CO)C(N=[N+]=[N-])C1O2 (configuration not stated) | -5.5% | -15.9% | -42% | -12.3% | -39.2% | -32.2%
O=C1CCCCCCCCCCC1Cc1cc(O)c(CC2CCCCCCCCCCC2=O)cc1O (configuration not stated) | -1.2% | 3% | -5.95% | -12.9% | -5.8% | -12.8%
CCCCCCCCN1COC2CCc3ccccc3C21 (configuration not stated) | 93.5% (active) | 93.8% (active) | 93.8% (active) | 87.6% (active) | 94% (active) | 92.3% (active)
CC(C)N(CSc1ccc([N+](=O)[O-])cc1)CSc1ccc([N+](=O)[O-])cc1 | 12.3% | 5.75% | 4.1% | -4.1% | -4.7% | -1%
CCOC(=O)n1oc2ccc(Br)cc2c1=O | 53.3% | 58% | 76.2% (active) | 45% | 61.6% | 64.5%
CCCCc1c2c(nc3c1CCCC3=O)CCCC2 | 8.7% | 8.45% | 27.4% | 15.8% | 37.9% | -0.8%
c1ccc2c(c1)ccc1c3ccccc3ncc21 | 62.8% | 27.8% | 32.6% | 35.5% | 0.75% | 23.1%
CCOC(=N)c1ccc(C(=N)OCC)cc1 | -11.2% | -29.4% | -29.4% | -20.8% | -32.5% | -41.7%
O=c1onc2c3ccccc3ncn12 | 15.2% | 7.6% | -21.2% | -11.4% | -8.6% | 0.65%
Cc1ccnc(-n2c(N)cc(=O)[nH]c2=S)c1 | -7.15% | 1.3% | 10.6% | -17.4% | 27.6% | 5.55%
O=Cc1ccc2c(c1)CC1(Cc3ccccc3C1)C2 | -3.35% | -47.8% | -10.8% | -7.2% | 9.9% | -30.3%
CC(=O)Nc1nc(C)c(CC/C=C/c2ccc([N+](=O)[O-])cc2)c(=O)[nH]1 | 4.75% | 32.6% | -3.8% | 2.95% | -8.15% | -6.1%

— PubChem BioAssay (NCI)
